Data taken from PubChem BioAssay AID720648 (The Scripps Research Institute Molecular Screening Center, 2013).
Among all 370,000 compounds or so, about 3,100 (0.84%) were called active.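 How the source made its calls: active means inhibition above the mean of compounds lying between control limits plus 3 SD, set per campaign (cut at about 8.5% in these data); inactive means the rest.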 The list comes from a sample in which actives are over-represented; it also holds similar structures and randomly drawn compounds.

target: Disintegrin and metalloproteinase domain-containing protein 17 (Homo sapiens) (UniProt P78536); experiment: ADAM17 inhibitors, primary screen, biochemical, QFRET (AID 720648); conditions: recombinant ADAM17, EDANS/DABCYL FRET peptide cleavage; at 6.95 µM; hits give high values;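 further: 0% = DMSO-only wells as the low control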
Sequence (P78536 215-824 limits assumed): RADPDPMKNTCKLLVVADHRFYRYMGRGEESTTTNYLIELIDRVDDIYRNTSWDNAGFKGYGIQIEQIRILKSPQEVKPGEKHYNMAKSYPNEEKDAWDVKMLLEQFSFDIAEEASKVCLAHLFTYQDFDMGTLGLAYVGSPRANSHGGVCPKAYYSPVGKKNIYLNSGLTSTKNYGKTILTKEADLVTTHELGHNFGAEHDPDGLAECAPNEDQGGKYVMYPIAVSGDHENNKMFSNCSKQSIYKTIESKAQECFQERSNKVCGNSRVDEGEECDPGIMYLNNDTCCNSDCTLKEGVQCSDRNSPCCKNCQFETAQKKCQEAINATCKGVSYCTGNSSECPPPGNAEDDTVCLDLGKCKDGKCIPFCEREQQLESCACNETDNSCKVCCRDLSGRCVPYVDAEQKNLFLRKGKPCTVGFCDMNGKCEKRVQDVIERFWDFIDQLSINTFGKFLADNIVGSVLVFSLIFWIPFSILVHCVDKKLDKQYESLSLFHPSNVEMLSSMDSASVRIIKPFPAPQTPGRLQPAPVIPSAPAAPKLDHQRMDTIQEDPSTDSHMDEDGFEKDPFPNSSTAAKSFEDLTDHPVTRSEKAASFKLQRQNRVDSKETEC

inhibition, active:
COc1ccccc1C(=O)NCC(=O)OCC(=O)NNC(=O)c1ccc(Br)cc1 13%
COc1cccc(NC(=O)C2C(c3ccccc3)C2(Cl)Cl)c1 (centres undefined) 9.55%
O=C(COc1ccc(Cl)cc1)N1CCN(c2cccc(C(F)(F)F)c2)CC1 13.9%
Cc1ccc(C)c(NC(=S)NNC(=S)Nc2ccc(C(C)C)cc2)c1 11%
Clc1ccc(C(Cn2ccnc2)OCc2ccsc2Cl)c(Cl)c1 (centres undefined) 8.72%
O=C1NC(=O)C(c2ccc(Cl)cc2)N1 (centres undefined) 35.4%
Cc1sc2nc(SCC(=O)c3ccc(O)c(O)c3)n(Cc3ccco3)c(=O)c2c1C 10.2%
Cc1ccc(OCc2nnc(SC/C=C/c3ccccc3)n2Cc2ccco2)cc1 10.7%
C[C@@H]1CN([C@H](C)CO)C(=O)c2cc(-c3ccc(F)cc3)cnc2O[C@H]1CN(C)C(=O)c1ccc(F)cc1 11.7%
Cc1ccc(NC(=S)NNC(=O)CSc2nnc(SCc3ccccc3Cl)s2)cc1 9.53%
CC(C)Oc1cc(F)ccc1-c1cc(C(=O)Nc2cccc(Cl)c2)[nH]n1 12.5%

inhibition, inactive:
CC1C(=O)N(Cc2cn(CC3CCCCC3)nn2)CCS(=O)(=O)N1Cc1ccc(-c2cccc(N(C)C)c2)cc1 (centres undefined) -2.56%
C=CCN1[C@@H](Cc2ccccc2)COc2cccc(N3CCSCC3)c2S1(=O)=O -1.76%
COc1ccc(Cn2cc(COC(=O)N(C)Cc3ccccc3)nn2)cc1 -3.38%
O=C(CSc1nnc(COc2ccccc2)n1Cc1ccco1)c1ccc2ccccc2c1 8.38%
CCOC(=O)[C@]12CCCC3=C1N(CCC3)C(=O)[C@@H](CC(=O)NCc1cccs1)C2 0.06%
COC(=O)[C@]12C[C@H](CC(=O)N3CCOCC3)C(=O)N(Cc3ccc(Cl)cc3Cl)C1=C[C@H](C(C)C)O[C@@H]2C1CC1 -2%
Cc1ccc(C2=CCN(C)C(=O)N2c2ccc(Cl)cc2)cc1 0.02%
CC(C)(C)[C@H]1C=C(C(=O)NCc2ccccc2)O[C@@H](OCc2ccc(CO)cc2)C1 2.4%
COc1ccc(CCNC(=O)C(=O)NCc2ccccc2C)cc1OC -2.04%
CC(C)(C)CC(=O)Nc1nc(C(N)Cc2ccc(C(F)(F)F)cc2)cs1 (centres undefined) -1.9%
COc1ccnc(NC(=S)N2CCN(c3ncc(C(F)(F)F)cc3Cl)CC2)c1 -3.73%
Cc1[nH]nc(-c2ccc(OCc3cnn(-c4ccccc4)c3)cc2O)c1Oc1ccc(Cl)cc1 0.84%
CCCOc1ccc(Oc2c(Cl)cnn(Cc3cccc4ccccc34)c2=O)cc1 -6.8%
CCOC(=O)[C@@H]1[C@H]2COc3cc(OC)ccc3[C@@H]2N2C(=O)N(c3cccc(C)c3)C(=O)[C@@]12C -2.53%
Cc1ccc(OCCOc2cccc(/C=N/NC(N)=O)c2)cc1 -1.45%
O=C(CN1CCCc2ccccc21)NCc1ccc(F)cc1 1.67%
COc1cc(NC(=O)c2cc(-c3ccc(F)cc3OC(C)C)n[nH]2)cc(OC)c1OC 3.11%
CC1Cc2ccccc2N1S(=O)(=O)c1cccc(C(=O)NCC(c2ccco2)N2CCCC2)c1 (centres undefined) -2.28%
COc1ccc(C(=O)C2CCCN(C(=O)c3ccc(OC)o3)C2)c(C)c1 (centres undefined) -0.93%
COc1ccc(N2C(=O)C(CC(=O)Nc3ccccc3)N(Cc3ccc(OC)c(OC)c3)C2=O)cc1 (centres undefined) -0.55%
CCC(=O)OCc1c(C(F)(F)F)nn(C)c1Oc1cccc(C(F)(F)F)c1 -2.77%
CC(CCN1CCC(C(O)(c2ccccc2)c2ccccc2)CC1)Oc1ccc(C(F)(F)F)cc1 (centres undefined) 3.8%
N#Cc1cccc(C(=O)NCC2CCN(C(=O)C(=O)c3cc4ccccc4o3)CC2)c1 -3.28%
CC(C)N1CCCCC(NC(=O)C(C)(C)C)C1=O (centres undefined) -2.39%
CCC(=O)Nc1ccc2c(c1)C(=O)N(C)[C@H]1CC[C@H](CC(=O)NCCOC)O[C@@H]1CO2 -1.85%
C[C@@H]1ON(C)[C@H]2C[C@H]3c4[nH]c5cccc(-c6ccc7c(c6)OCO7)c5c4CCN3C[C@@H]12 -16.2%
CC(CCN1CCC(C(O)(c2ccccc2)c2ccccc2)CC1)Oc1ccc([N+](=O)[O-])cc1Cl (centres undefined) 6.8%
CCCNC(=O)C1CC(=O)N(c2ccc(OCc3ccccc3)cc2)C1 (centres undefined) -1.62%
CC(C)CNc1cccc2c1S(=O)(=O)N(Cc1cn(Cc3ccccc3C(F)(F)F)nn1)Cc1ccccc1O2 -9.08%
CCOC(=O)C(=O)N(Cc1ccccc1)c1ccccc1C(=O)Nc1cc(OC)ccc1OC 4.35%
CCOC(=O)c1cccc(NC(=O)CCn2nnc3ccccc32)c1 -1.7%
C#CCNC(=O)C[C@H]1C[C@@]2(C(=O)OC)C(=C[C@H](C(C)C)O[C@@H]2C2CC2)N(Cc2ccco2)C1=O -2.14%
O=C(COC(=O)c1ccc(NS(=O)(=O)c2cccs2)cc1O)Nc1ccc(F)cc1 8.44%
COC(=O)CC1CCc2cc(C)cc(C(CC(C)C)NC(=O)[C@H](CC(C)C)NC(=O)OCc3ccccc3)c2O1 (some centres undefined) -2.33%
CCOC(=O)[C@]12CCCC=C1N(Cc1ccc(OC)cc1)C(=O)[C@@H]2CC(=O)N1CCOCC1 -0.05%
CCCC(=O)Nc1cccc(NC(=S)NC(=O)C(C)Oc2ccc(Cl)cc2Cl)c1 (centres undefined) 2.78%
O=C(CSc1nc2ccccc2s1)NN=Cc1ccc(O)cc1O 3.8%
CSc1ccc(C=Nn2c(-c3ccc(F)cc3)n[nH]c2=S)cc1 -0.62%
